{"source": "the supplement of paper PMC12350171", "note": "Counter-ions that a name gives are not always drawn. Values without a mark were called inactive.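 The calls were made as follows: active = AUC significantly below DMSO controls by Student t-fit with adjusted P under 0.01; inactive = not significantly reduced.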"}
{"tested_on": "Haemophilus parainfluenzae", "experiment": "growth AUC normalised to DMSO control (fraction of control); higher = less growth inhibition, active = hit call of the paper", "conditions": "20 µM", "procedure,_shortened": "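Three biological replicates were carried out, with OD578 read hourly for 24 h. Before inoculation at a starting OD578 of 0.01, pathogens were passaged anaerobically twice; plates were pre-reduced mGAM containing 20 μM compound and 1% DMSO, sealed with breathable membranes, and the Haemophilus parainfluenzae medium carried added hemin and NAD. Area under each growth curve was calculated by the trapezoidal rule up to the exponential-to-stationary transition and normalised to DMSO controls on the same plate.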"}
{"compound": "Cc1ncc(CO)c(CO)c1O", "note": "[Pyridoxine hydrochloride]", "growth AUC normalised to DMSO control": 0.958}
{"compound": "O=C(O)Cc1sc(-c2ccccc2)nc1-c1ccc(Cl)cc1", "note": "[Fentiazac]", "growth AUC normalised to DMSO control": 1.03}
{"compound": "C=C[C@H]1CN2CC[C@H]1C[C@@H]2[C@@H](O)c1ccnc2ccc(OC)cc12", "note": "[Quinidine hydrochloride monohydrate]", "growth AUC normalised to DMSO control": 1.01}
{"compound": "CC(=O)Nc1ccc(OCC(O)CNC(C)C)cc1", "note": "(stereo unspecified) [Practolol]", "growth AUC normalised to DMSO control": 1.01}
{"compound": "c1cnc(N2CCN(Cc3ccc4c(c3)OCO4)CC2)nc1", "note": "[Piribedil]", "growth AUC normalised to DMSO control": 1.02}
{"compound": "CC[N+](C)(CC)CCC[n+]1c(-c2ccccc2)c2cc(N)ccc2c2ccc(N)cc21", "note": "[Propidium iodide]", "growth AUC normalised to DMSO control": 1.04}
{"compound": "Nc1nc(=O)n([C@@H]2CS[C@H](CO)O2)cc1F", "note": "[(-) Emtricitabine]", "growth AUC normalised to DMSO control": 0.97}
{"compound": "NC[C@H]1O[C@H](O[C@H]2[C@H](O[C@@H]3O[C@H](CO)[C@@H](O)[C@H]3O)[C@@H](O)[C@H](N)C[C@@H]2N)[C@H](N)[C@@H](O)[C@@H]1O", "note": "[Ribostamycin sulfate salt]", "growth AUC normalised to DMSO control": "0.812 (active)"}
{"compound": "COc1ccccc1O", "note": "[Guaiacol]", "growth AUC normalised to DMSO control": 0.998}
{"compound": "COc1c2occc2c(OC)c2c(=O)cc(C)oc12", "note": "[Khellin]", "growth AUC normalised to DMSO control": 0.993}
{"compound": "CC1(C)NC(=O)N(c2ccc([N+](=O)[O-])c(C(F)(F)F)c2)C1=O", "note": "[Nilutamide]", "growth AUC normalised to DMSO control": 0.977}
{"compound": "C1N2CN3CN1CN(C2)C3", "note": "[Methenamine]", "growth AUC normalised to DMSO control": 1.05}
{"compound": "COC(=O)Nc1nc2cc(Sc3ccccc3)ccc2[nH]1", "note": "[Fenbendazole]", "growth AUC normalised to DMSO control": 1.04}
{"compound": "NC[C@@H]1O[C@H](O[C@H]2[C@@H](O)[C@H](O[C@@H]3[C@@H](O)[C@H](N)C[C@H](N)[C@H]3O[C@H]3O[C@H](CN)[C@@H](O)[C@H](O)[C@H]3N)O[C@@H]2CO)[C@H](N)[C@@H](O)[C@@H]1O", "note": "[Neomycin sulfate]", "growth AUC normalised to DMSO control": 0.923}
{"compound": "CS(=O)(=O)c1ccc(C2=C(c3ccccc3)C(=O)OC2)cc1", "note": "[Rofecoxib]", "growth AUC normalised to DMSO control": 0.964}
{"compound": "COc1ccc(C(=O)NCc2cccnc2)cc1C(=O)NCc1cccnc1", "note": "[Picotamide monohydrate]", "growth AUC normalised to DMSO control": 0.997}
{"compound": "CN1CCN(CCCN2c3ccccc3Sc3ccc(Cl)cc32)CC1", "note": "[Prochlorperazine dimaleate]", "growth AUC normalised to DMSO control": 0.913}
{"compound": "COc1ccc2c(c1)C(=O)N(CCc1ccc(S(=O)(=O)NC(=O)NC3CCCCC3)cc1)C(=O)C2(C)C", "note": "[Gliquidone]", "growth AUC normalised to DMSO control": 0.998}
{"compound": "Nc1nc(=S)c2ncn([C@@H]3O[C@H](CO)[C@@H](O)[C@H]3O)c2[nH]1", "note": "[Thioguanosine]", "growth AUC normalised to DMSO control": 0.973}
{"compound": "CN1CCC[C@@H]1CCO[C@](C)(c1ccccc1)c1ccc(Cl)cc1", "note": "[Clemastine fumarate]", "growth AUC normalised to DMSO control": 0.973}
{"compound": "C=CCSCC1Nc2cc(Cl)c(S(N)(=O)=O)cc2S(=O)(=O)N1", "note": "(stereo unspecified) [Althiazide]", "growth AUC normalised to DMSO control": 1.07}
{"compound": "O=c1cc(-c2ccc(O)c(O)c2)oc2cc(O)cc(O)c12", "note": "[Luteolin]", "growth AUC normalised to DMSO control": 1.02}
{"compound": "C1CCC(C(CC2CCCCN2)C2CCCCC2)CC1", "note": "(stereo unspecified) [Perhexiline maleate]", "growth AUC normalised to DMSO control": 0.977}
{"compound": "CN1CCN(C(c2ccccc2)c2ccccc2)CC1", "note": "[Cyclizine hydrochloride]", "growth AUC normalised to DMSO control": 0.995}
{"compound": "Cc1cc(-n2c(=O)[nH]c(=O)n(C)c2=O)ccc1Oc1ccc(SC(F)(F)F)cc1", "note": "[Toltrazuril]", "growth AUC normalised to DMSO control": 0.954}
{"compound": "C#C[C@]1(O)CC[C@H]2[C@@H]3CCc4cc(O)ccc4[C@H]3CC[C@@]21C", "note": "[Ethinylestradiol]", "growth AUC normalised to DMSO control": 1.04}
{"compound": "CCCSc1ccc2[nH]c(NC(=O)OC)nc2c1", "note": "[Albendazole]", "growth AUC normalised to DMSO control": 1.08}
{"compound": "Nc1ncn(C2OC(CO)C(O)C2O)c(=O)n1", "note": "(stereo unspecified) [Azacytidine-5]", "growth AUC normalised to DMSO control": 0.781}
{"compound": "c1ccc([C@H]2CN3CCSC3=N2)cc1", "note": "[Levamisole hydrochloride]", "growth AUC normalised to DMSO control": 0.991}
{"compound": "CC1(C)O[C@@H]2C[C@H]3[C@@H]4C[C@H](F)C5=CC(=O)C=C[C@]5(C)[C@H]4[C@@H](O)C[C@]3(C)[C@]2(C(=O)CO)O1", "note": "[Flunisolide]", "growth AUC normalised to DMSO control": 0.945}
{"compound": "CC1=C(/C=C/C(C)=C/C=C/C(C)=C/C(=O)O)C(C)(C)CCC1", "note": "[Retinoic acid]", "growth AUC normalised to DMSO control": 0.995}
